{
  "source": "PubChem BioAssay (Tox21)",
  "note": "Records with an inconclusive call do not appear. Active and inactive are the calls of the source. Calls follow the shape of the dose curve; as a rule, active = well fitted cell-killing curve with a large enough effect in the repeat runs; inconclusive = weak or mixed curves; inactive = flat fitted curve, though single readings scatter. % is scaled to controls: 0 for no effect and ±100 for the full control effect; potency is read from the fitted curve at half-maximal effect.",
  "data": [
    {"experiment": "qHTS RealTime-Glo MT Cell Viability Assay in HepG2 cells - 32 hour (AID 1224877); also: nearly all actives have a fitted effect of over 55% in size", "details": "RealTime-Glo luminescence; series mostly up to 76.8 µM; activity change, negative = cytotoxic: at the top concentration", "text": "U.S. Tox21 Program National Center for Advancing Translational Sciences [NCATS] NIH Chemical Genomics Center [NCGC] U.S. Environmental Protection Agency [EPA] National Institutes of Environmental Health Sciences [NIEHS] National Toxicology Program [NTP] U.S. Food and Drug Administration [FDA] Tox21 Assay Overview: Measure of cell viability is critical in the cell-base assay. Analysis of cell viability is necessary for the characterization of cell responses to cytotoxic drugs and environmental stress. A RealTime-Glo MT Cell Viability Assay to monitor cell viability in real time of continues cell culture during 40 hours of compound treatment was used to screen Tox21 10K library compounds in HepG2 cells. The RealTime-Glo MT Cell Viability Assay is a nonlytic, homogeneous, bioluminescent method to measure cell viability in real time using a simple, plate-based method. The assay involves adding NanoLuc luciferase and a cell-permeant prosubstrate to cells in culture. Viable cells reduce the proprietary prosubstrate to generate a substrate for NanoLuc luciferase. This substrate diffuses from cells into the surrounding culture medium, where it is rapidly used by the NanoLuc Enzyme to produce a luminescent signal. The signal correlates with the number of viable cells, making the assay well suited for cytotoxicity studies.\nTox21 Assay Protocol Summary: The mixture of HepG2 cell suspension and reagents were dispensed at 600cells/6 ul/well in 1536-well tissue culture treated black solid bottom plates using a Multidrop dispenser. After the assay plates were incubated at a 37 C/5% CO2 incubator for 5 hours, 23 nL of compounds dissolved in DMSO, positive and negative controls was transferred to the assay plate by a pintool work station. The plates were incubated at 37 C for 40 hours. The luminescence intensity were measured at 0h, 8h, 16h, 24h, 32h and 40h time points using ViewLux plate reader during compound treatment.", "values": [
      {"smiles": "N#Cc1c2ccccc2cc2ccccc12", "activity change, negative = cytotoxic": "2.27% (inactive)"},
      {"smiles": "CCCCON=O", "activity change, negative = cytotoxic": "1.76% (inactive)"},
      {"smiles": "CC(=O)[O-].CC(=O)[O-].O.O.[Zn+2]", "activity change, negative = cytotoxic": "0.386% (inactive)"},
      {"smiles": "CN/C(=N\\[N+](=O)[O-])NCc1cnc(Cl)s1", "activity change, negative = cytotoxic": "-5.16% (inactive)"},
      {"smiles": "CSC(C)(C)/C=N/O", "activity change, negative = cytotoxic": "3.41% (inactive)"},
      {"smiles": "N#CCCl", "activity change, negative = cytotoxic": "-12.8% (inactive)"},
      {"smiles": "CSSC", "activity change, negative = cytotoxic": "-13% (inactive)"},
      {"smiles": "N#CSCc1ccccc1", "activity change, negative = cytotoxic": "-1.69% (inactive)"},
      {"smiles": "C#CCO", "activity change, negative = cytotoxic": "-2.45% (inactive)"},
      {"smiles": "CCN(CC)C(=O)N[C@@H]1C=C2c3cccc4[nH]cc(c34)C[C@@H]2N(C)C1", "activity change, negative = cytotoxic": "0.862% [at 35.3 µM] (inactive)"},
      {"smiles": "Cc1cccc(Cc2cnc[nH]2)c1C", "activity change, negative = cytotoxic": "3.8% [at 35.3 µM] (inactive)"},
      {"smiles": "CC1CCCC1", "activity change, negative = cytotoxic": "7.5% (inactive)"},
      {"smiles": "CCC(C)c1cccc(C(C)CC)c1O", "note": "(stereo not given)", "activity change, negative = cytotoxic": "-7.59% (inactive)"},
      {"smiles": "c1cc[n+]2c(c1)-c1cccc[n+]1CC2", "activity change, negative = cytotoxic": "-0.302% [at 35.3 µM] (inactive)"},
      {"smiles": "CC(C)c1c(CN(C)C(C)Cc2ccccc2)n(C)n(-c2ccccc2)c1=O", "note": "(stereo not given)", "activity change, negative = cytotoxic": "-27.9% [at 35.3 µM] (inactive)"},
      {"smiles": "N#Cc1sc2c(=O)c3ccccc3c(=O)c=2sc1C#N", "Potency": "11000 nM (active)"},
      {"smiles": "O=[N+]([O-])c1cc(C(F)(F)F)c(Cl)c([N+](=O)[O-])c1Nc1ncc(C(F)(F)F)cc1Cl", "Potency": "17400 nM (active)"},
      {"smiles": "CC[N+]1(CC)CCC(OC(=O)C(O)(c2ccccc2)c2ccccc2)C1", "note": "(stereo not given)", "activity change, negative = cytotoxic": "2.2% [at 35.3 µM] (inactive)"},
      {"smiles": "C[C@H]1[C@H](c2ccc(Cl)cc2)SC(=O)N1C(=O)NC1CCCCC1", "activity change, negative = cytotoxic": "-13.8% (inactive)"},
      {"smiles": "C#CC1(O)CCCCC1", "activity change, negative = cytotoxic": "-2.91% (inactive)"},
      {"smiles": "Cc1cnc2c(C(=O)O)c(Cl)ccc2c1", "activity change, negative = cytotoxic": "3.19% (inactive)"},
      {"smiles": "CNC(=O)/C=C(\\C)OP(=O)(OC)OC", "activity change, negative = cytotoxic": "2.55% (inactive)"},
      {"smiles": "ClC(Cl)C(Cl)(Cl)Cl", "activity change, negative = cytotoxic": "1.25% (inactive)"},
      {"smiles": "CSC1=N[C@@](C)(c2ccccc2)C(=O)N1Nc1ccccc1", "activity change, negative = cytotoxic": "-9.5% (inactive)"},
      {"smiles": "CC(=O)[O-].CC(=O)[O-].CC(=O)[O-].[Cr+3]", "activity change, negative = cytotoxic": "-1.09% (inactive)"},
      {"smiles": "C=C(C)C(=O)[O][Sn]([CH2]CCC)([CH2]CCC)[CH2]CCC", "Potency": "245 nM (active)"},
      {"smiles": "Nc1nc(N)nc(Cl)n1", "activity change, negative = cytotoxic": "-0.576% (inactive)"},
      {"smiles": "CCOP(=O)(Sc1ccccc1)Sc1ccccc1", "activity change, negative = cytotoxic": "-7.05% (inactive)"},
      {"smiles": "O=NN(CCO)CCO", "activity change, negative = cytotoxic": "1.31% (inactive)"},
      {"smiles": "CCOP(=S)(OCC)SC(CCl)N1C(=O)c2ccccc2C1=O", "note": "(stereo not given)", "activity change, negative = cytotoxic": "-9.44% (inactive)"},
      {"smiles": "O=C(O)CCCCCCNC1c2ccccc2CCc2ccccc21", "activity change, negative = cytotoxic": "4.35% [at 35.3 µM] (inactive)"},
      {"smiles": "O=C(CCCCl)c1ccc(F)cc1", "activity change, negative = cytotoxic": "1.16% [at 35.3 µM] (inactive)"},
      {"smiles": "BrCCCBr", "activity change, negative = cytotoxic": "6.19% (inactive)"},
      {"smiles": "CC(C)N(C(=O)SC/C(Cl)=C/Cl)C(C)C", "activity change, negative = cytotoxic": "0.165% (inactive)"},
      {"smiles": "O=[N+]([O-])c1ccc(Cl)c(Cl)c1Cl", "activity change, negative = cytotoxic": "1.22% (inactive)"},
      {"smiles": "CCNc1nc(NC(C)C(C)C)nc(SC)n1", "note": "(stereo not given)", "activity change, negative = cytotoxic": "-0.251% (inactive)"},
      {"smiles": "CC1(C)[C@H](/C=C2\\CCSC2=O)[C@@H]1C(=O)OCc1coc(Cc2ccccc2)c1", "activity change, negative = cytotoxic": "-19.2% (inactive)"},
      {"smiles": "CC(O)C(=O)[O][Hg][c]1ccccc1", "note": "(stereo not given)", "Potency": "2750 nM (active)"},
      {"smiles": "CCC[CH2][Sn]([CH2]CCC)([CH2]CCC)[O][Sn]([CH2]CCC)([CH2]CCC)[CH2]CCC", "Potency": "537 nM (active)"},
      {"smiles": "COP(=S)(OC)Oc1nc(Cl)c(Cl)cc1Cl", "activity change, negative = cytotoxic": "-0.984% (inactive)"}
    ]}
  ]
}
